AID923: qHTS Assay for Allosteric/Competitive Inhibitors of Caspase-1: Spectroscopic Profiling in AFC Spectral Region; compound fluorescence, AFC spectral region (405/520 nm); Potency, µM (top dose mostly 57.5 µM), inactives show at the highest dose fluorescence increase, usual class: activators; 1.1% of 75,000 active; note: potency is the fitted concentration of half-maximal effect; 0% is about no effect
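Titrations up to 57 uM read every 20 sec for 3 min (405/520 nm) with 50 nM caspase 1 and 5 uM Ac-WEHD-AFC, pH 7.5 HEPES buffer. Fluorescence-vs-time intercept gave baseline, scaled against on-plate AFC standard.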
HSD17B inhib: blocks hydroxysteroid 17-beta dehydrogenase activity; Q99714; AID 893; recombinant HSD17B10, NADH fluorescence kinetic; Potency, µM (titrated, usually from 57.1 µM), for inactives: top-dose activity change, negative = inhibition, actives largely listed as inhibitors; 7.6% of 75,000 active;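 note: the protocol describes HADH2 (HSD17B10) and not the HSD17B4 of the title; potency is the fitted concentration of half-maximal effect; % is set by controls: 0 for no effect and ±100 for the full control effect; nearly all actives have a fitted effect of over 70% in size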
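Enzyme plus compound, 15 min room temperature; substrate mix added (NAD+ 1 mM, beta-hydroxybutyryl-CoA 90 uM final); plates read kinetically for NADH fluorescence. HADH2 was His-tagged, E. coli-derived, 20 nM.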
CRE-bla Fsk: alters forskolin-stimulated CRE reporter signaling in CHO cells | CHO CRE-bla reporter (cAMP response element driving beta-lactamase), forskolin EC10, beta-lactamase ratio | Potency, µM (series often up to 38.2 µM), for inactives: top-dose activity change, negative = inhibition, hits mostly activators | 2.5% of 71,000 active; active = well fitted activation curve with a large enough effect in the signal ratio, with a control signal flat, not every such curve was filed as active; inconclusive = small, poorly fitted or top-dose-only effect, or effect the other way, or a change in a side signal; the % refers to the signal ratio; note: potency is the fitted concentration of half-maximal effect; % of control where 0% means no effect
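qHTS titration format; CRE-bla CHO reporter; stimulus EC10 NKH 477, a water-soluble forskolin. Read: CCF4 460/530 nm ratio. Potency expressed as AC50 for activators or inhibitors.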
4-MU autofl: 4-MU region autofluorescence; compound autofluorescence, 340/450 nm, 4-MU equivalents; hits give high values; max dye-equivalent concentration, M; 11% of 59,000 active; in the data active = max dye-equivalent concentration above about 10 nM; inconclusive = mostly about 1.1 nM to 9.6 nM
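Intrinsic fluorescence at 340/450 nm (ex/em) was read after 15 min at room temperature in pH 8.0, 100 mM Tris. Each compound concentration expressed as 4-MU-equivalent concentration from a six-point 4-MU standard series on each plate.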
A350 fluor: compounds fluorescent in Alexa 350 spectral region. max dye-equivalent concentration, M. AID 590. Compound autofluorescence, 340/450 nm, Alexa 350 dye-equivalents; hits give high values. 11% of 59,000 active; in the data active = max dye-equivalent concentration above about 10 nM; inconclusive = mostly about 1.1 nM to 9.6 nM
HADH2 inhib: inhibitors of human HADH2 dehydrogenase; Q99714; recombinant HADH2, NADH fluorescence, beta-hydroxybutyryl-CoA; Potency, µM (titrated, usually from 57.1 µM), for inactives: at the top dose activity change, negative = inhibition, actives largely listed as inhibitors; 3.4% of 73,000 active; AID 886; note: potency is the fitted concentration of half-maximal effect; % is set by controls: 0 for no effect and ±100 for the full control effect; nearly all actives have a fitted effect of over 60% in size
Target sequence (Q99714 whole entry, looked up, one chain of several): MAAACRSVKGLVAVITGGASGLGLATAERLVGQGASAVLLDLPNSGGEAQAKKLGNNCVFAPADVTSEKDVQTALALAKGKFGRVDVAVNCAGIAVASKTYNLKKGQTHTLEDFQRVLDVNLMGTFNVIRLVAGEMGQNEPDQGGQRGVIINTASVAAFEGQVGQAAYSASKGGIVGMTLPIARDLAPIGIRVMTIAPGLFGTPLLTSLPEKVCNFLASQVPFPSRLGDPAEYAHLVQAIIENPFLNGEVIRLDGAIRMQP
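E. coli-expressed His-tagged HADH2 tested at 20 nM in alkaline Tris buffer (pH 9.0); oxidation of 90 uM beta-hydroxybutyryl-CoA with 1 mM NAD+ tracked fluorimetrically for 4 min.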
Numbers without * were called inactive; i = inactive; ? = inconclusive; · = no result shown; [ ] = dose if it differs, or a comment. Most compounds without a hit are left out; they make up all but 14% or so of the library. Unless noted, calls come from the whole dose curve; as a rule, active = well fitted curve in the direction sought with a large enough effect; inconclusive = small, poorly fitted or top-dose-only effect, or another doubt; inactive = no such curve, though single readings can be large; an effect the other way counts as inactive or inconclusive.

SMILES | AID923 | HSD17B inhib | CRE-bla Fsk | 4-MU autofl | A350 fluor | HADH2 inhib
CCOC(=O)c1nnn(-c2nonc2N)c1COc1ccccc1 | 1% | -7% | -4% | · | · | -13%
N#CCCn1c(=O)c(-c2cccc(C#N)c2)nc2cnc(Oc3ccccc3)nc21 | 10% | -18% | -4% | ? | ? | 8%
CN1C[C@@H]2C(c3ccc(C(F)(F)F)cc3)C3(c4cccnc4)CC2(C3)[C@H]1c1ccccc1 (some centres undefined) | 3% | 8% | · | · | · | ·
C=CCNC(=O)NS(=O)(=O)c1ccc(C)cc1 | 0% | 13% | 4% | i | i | 12%
COCCNC(=O)C(c1ccc(C)o1)N(C(=O)c1snc(C(N)=O)c1N)c1cccc(C)c1 (centres undefined) | 7% | 32µM* | -1% | 1.7e-07M* | 1.4e-07M* | 1%
O=C(CSc1ncccc1-c1nc2ccccc2[nH]1)N1CCCCC1 | 2% | ? | ? | 3.5e-08M* | 3.5e-08M* | -9%
CCc1ccccc1N(C(=O)Cn1nnc2ccccc21)C(C(=O)NCCOC)c1ccco1 (centres undefined) | 2% | 0% | -1% | i | i | -6%
CC(=O)OC[C@H]1O[C@@H](O/N=C\[C@@H](C)[C@H](OCc2ccccc2)C(C)C)[C@H](OC(C)=O)[C@@H](OC(C)=O)[C@H]1OC(C)=O | 3%[11.5 µM] | -4%[11.4 µM] | · | · | · | 13%[11.4 µM]
COC(=O)c1c(S(N)(=O)=O)c2ccccc2n1C | -1% | 32µM* | -4% | · | · | ?
CC(=O)Nc1ccc(S(=O)(=O)Nc2nc3ccccc3nc2Sc2nncn2C)cc1 | 18% | ? | -9% | 5.1e-08M* | 5.3e-08M* | ?
Cn1c(=O)[nH]c(=O)c2c1nc(Br)n2CCCSc1nc2ccccc2o1 | 5% | -5% | 10µM* | i | i | ?
O=C(c1ccc(Cl)c(Cl)c1)N1CCOCC1 | 0% | 16% | -2% | i | i | 20%
Cc1ccc(C(C(=O)NC2CCCC2)N(Cc2cccnc2)C(=O)c2snc(C(N)=O)c2N)o1 (centres undefined) | 1% | 25µM* | -7% | 2.3e-07M* | 3.6e-07M* | -11%
CC1(C)CCC(=O)N[C@H]1CC(=O)C[C@H]1NC(=O)CCC1(C)C | 2%[11.5 µM] | 5%[11.4 µM] | 3%[7.6 µM] | i | i | 3%[11.4 µM]
CC(=O)c1cc2c(cc1O)OC(C)(C)C=C2 | -1% | -2% | · | · | · | ·
OC[C@@H]1O[C@@H](n2cnc3c(NC4CCCCC4)ncnc32)[C@@H](O)[C@H]1O | 0% | -3% | 2% | i | i | 6%
CCCC(C(=O)NC1CCCC1)N(C(=O)Cn1nnc(-c2ccc(C)o2)n1)c1ccccc1OC (centres undefined) | 0% | 6% | 6% | i | i | 6%
CC1(C)Cc2ccccc2-c2c1c(=O)n(-c1ccccc1)c1nnnn21 | · | · | · | i | i | ·
C(=N\n1cnnc1)/c1ccc(N2CCOCC2)s1 | 18% | -12% | 14% | 7.3e-08M* | 7.8e-08M* | -15%
CC(C)CO/N=C1/C[C@@H](O)[C@@H](O)[C@@H]2[C@@H]3C(=O)N(Cc4ccc5c(c4)OCO5)C(=O)[C@H]3CC[C@@H]12 | 4%[11.5 µM] | 1%[11.4 µM] | · | · | · | -7%[11.4 µM]
Cc1ccc2nc(CSc3nnc(Cc4cccs4)n3C3CCCCC3)cc(=O)n2c1 | 1% | ? | ? | ? | 1.2e-08M* | 22%
CCc1ccc2c(c1)N(C[C@H](C)CN(C)C)c1ccccc1S2 | 1%[11.5 µM] | -19%[11.4 µM] | -6%[7.6 µM] | i | i | 12%[11.4 µM]
O=c1c(-c2ccccc2)c(O)nc2ccccn12 | 5% | -24% | 0% | 1.4e-08M* | 1.9e-08M* | -6%
CC(=O)Nc1nc2c(c3c1c(=O)oc1ccccc13)CCCC2 | 4% | -12% | 12% | · | · | 9%
O=C(COC(=O)c1ccccc1NC(=O)c1ccco1)NCCC1=CCCCC1 | 1% | 25µM* | ? | 1.4e-08M* | 1.4e-08M* | -13%
COc1ccc(C2C(C(=O)c3sc(C)nc3C)=C(O)C(=O)N2CCCn2ccnc2)cc1 (centres undefined) | -3% | 1% | ? | i | i | -4%
COC(=O)c1cc(=O)nc2sc(-c3cccs3)nn12 | 0% | 25µM* | -21% | 5.6e-08M* | 5.9e-08M* | ?
Cc1ccc(CNC(=O)[C@@H]2C[C@H]2[C@@H](NP(=O)(c2ccccc2)c2ccccc2)c2ccccc2)o1 | 2% | -13% | -28% | · | · | -1%
